Structures are written as SMILES. Activity calls are given as the source filed them.

The nature of this assay: fission yeast growth modulation, primary screen, strain 972, OD600, 24 h, no modulator (AID 1090).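 Note: basal condition with compound alone and no growth modifier present; test concentration not given here.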 As to conditions: S. pombe 972 growth, higher = more signal, called active from +8 up or from −8 down.
With `COC(=O)[C@@]1(Cc2ccc(F)cc2)[C@H]2c3cc(C(=O)N(C)C)n(CCc4ccc(O)c(O)c4)c3C[C@H]2CN1C(=O)c1ccccc1`, the z-score was 0.955 (inactive). Under `[N-]=[N+]=Nc1ccccc1C[C@]1(C(=O)N2CCOCC2)N=C(c2ccc(OCCCO)cc2)O[C@H]1c1ccccc1N=[N+]=[N-]` stands -10.9 (active). As for `COCCOC(=O)N1C(=O)[C@@]2(c3cc(C#CCCO)ccc31)[C@H](c1ccc(OCCO)cc1)N1[C@H](c3ccccc3)[C@H](c3ccccc3)OC(=O)[C@H]1[C@@H]2C(=O)N1CCCCCCC1`, the z-score was 0.277 (inactive). Under `COC(=O)C(CC#Cc1ccc2c(c1)[C@]1(C(=O)N2)[C@H](c2ccc(OCCO)cc2)N2[C@H](c3ccccc3)[C@H](c3ccccc3)OC(=O)[C@H]2[C@@H]1C(=O)N1CCCCCCC1)C(=O)OC` stands 0.736 (inactive). Turning to `O=C1C[C@@](C(=O)O)(c2ccc([N+](=O)[O-])cc2)[C@@H](c2ccc(CO)cc2)N1C1CCCCC1`, the z-score was -1.36 (inactive). Under `C=CC[C@]1(C(=O)NCC(O)CO)COC(c2ccc(OCCCO)cc2)=N1` (some centres not stated) stands 0.691 (inactive); under `C=C(COC)C(=O)CC[C@H](OC(=O)c1cccnc1)c1ccc(OCCO)cc1`, -1.48 (inactive); under `C=CCNC(=O)[C@H]1[C@@H]2C(=O)O[C@@H](c3ccccc3)[C@@H](c3ccccc3)N2[C@@H](c2ccc(OCCO)cc2)[C@]12C(=O)Nc1ccccc12`, 0.259 (inactive). Under `C=CC1c2cc(O)c(OC)cc2CCN1C` (configuration not stated) stands -0.819 (inactive); under `CC1CC/C=C\[C@H]2OC34C=CCN(c5ccc(Cl)cc5)C(=O)[C@H]3N(CCCCCCO)C(=O)[C@]4(C)C2C(=O)O1` (some centres not stated), -0.884 (inactive); under `CCCC=C(CCC)[C@@H](NC(=O)c1ccc(C(F)(F)F)cc1)c1ccc(C(F)(F)F)cc1`, 1.17 (inactive). For the molecule `Cc1ccccc1C(O)C1C=CC2C(=O)N(c3ccccc3)C(=O)C2N1Nc1ccccc1` (configuration not stated), the z-score is 0.828 (inactive). Under `CCOC(=O)C[C@H]1[C@H](OC(=O)c2ccccc2-c2ccccc2)[C@@H](NC(=O)c2ccc3ccccc3c2)c2cc(OCCCO)ccc2N1C(=O)Cc1ccc(OC)cc1` stands -0.446 (inactive); under `COc1ccc(C(=O)Nc2ccc3c(c2)[C@@]2(O[C@H](CCO)[C@@H]([Si](C)(C)c4ccc(OC)cc4)[C@@H]2C)C(=O)N3Cc2ccccc2)cc1`, -4.96 (inactive); under `COCCOC(=O)N1C(=O)[C@@]2(c3cc(C#CCC(C(=O)OC)C(=O)OC)ccc31)[C@H](c1ccc(O)cc1)N1[C@H](c3ccccc3)[C@H](c3ccccc3)OC(=O)[C@H]1[C@@H]2C(=O)Nc1nc2ccccc2s1`, 0.583 (inactive). For `C=C(COC)/C(=C/C[C@H](OC(C)=O)c1ccccc1OCCO)c1cc(C(=O)OC)ccc1OC`, the z-score was -0.662 (inactive). Regarding `O=C1[C@H]2C=C(I)[C@H](C[C@@H]2OCCCCCCO)[C@@]12CO2`, the z-score is -2.19 (inactive).

On to `CCCCC(=C=CC[C@H](O)c1ccc(CO)o1)CCO`, for which the z-score was -1.17 (inactive). For the molecule `COc1ccccc1CN1C(=O)c2ccccc2[C@](Cc2ccccc2I)(C(=O)NCC(C)C)[C@@H]1c1ccc(CO)cc1`, the z-score was -0.652 (inactive). Under `C=CCC(OC(C)=O)[C@@H]1[C@@H](N(Cc2ccc(-c3ccccc3)cc2)C(=O)c2cccc3ccccc23)c2cc(OCCCO)ccc2N1C(=O)Cc1ccc(OC)cc1` (some centres not stated) stands 0.0643 (inactive).

Regarding `CC(C)N1C(=O)c2ccccc2[C@](C)(C(=O)NCC(F)(F)F)[C@@H]1c1ccc(CO)cc1`, the z-score is -0.837 (inactive). Under `O=C1NC(=O)C2C1C=CC(C(O)c1ccc([N+](=O)[O-])cc1)N2Nc1ccccn1` (configuration not stated) stands 0.917 (inactive); under `CN1C(=O)C2C=CC(C(O)c3ccc(-c4ccccc4)s3)N(NC(=O)OC(C)(C)C)C2C1=O` (configuration not stated), 1.47 (inactive); under `CN(C)CCCNC(=O)[C@@]1(C)c2ccccc2C(=O)N(Cc2ccc(OC(F)(F)F)cc2)[C@H]1c1ccc(CO)cc1`, -1.93 (inactive). The same measure for `COCCCNC(=O)[C@@]1(CCS(=O)(=O)c2ccccc2)COC(c2ccc(OCCCO)cc2)=N1`: -0.0454 (inactive); for `COC(=O)[C@@]1(Cc2ccc(OC)cc2)[C@H]2c3cc(C(=O)N4CCCC4)n(Cc4ccc(C(F)(F)F)nc4)c3C[C@H]2CN1C(=O)c1ccccc1`: -0.138 (inactive); for `COC(=O)C(CC#Cc1ccc2c(c1)[C@]1(C(=O)N2)[C@H](c2ccccc2OCCO)N2[C@H](c3ccccc3)[C@H](c3ccccc3)OC(=O)[C@H]2[C@@H]1C(=O)N1CCc2cc(OC)c(OC)cc2C1)C(=O)OC`: 1.13 (inactive).

The values are drawn from PubChem BioAssay.
